Screening data: PubChem, National Center for Advancing Translational Sciences (NCATS)
SW480 rereplic: induces DNA re-replication in SW480 colon adenocarcinoma cells; 1.8% of 340,000 active; Potency, µM (top dose mostly 46.1 µM), for inactives: at the highest dose re-replication activation, usual class: activators; AID 624297; SW480 DNA re-replication, Hoechst DNA content imaging, 48 h; note: % of control where 0% means no effect; nearly all actives have a fitted effect of over 55% in size
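Hoechst fluorescence of nuclei (405 nm excitation, 500-530 nm emission) measured by plate-scanning imager after 48 hr compound exposure at 37 C; re-replication scored as increased number of nuclei with elevated intensity.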
MCF10A rerep: DNA re-replication induction in MCF 10a cells; MCF 10A DNA re-replication, Hoechst nuclear intensity, 48 h; 2.9% of 350,000 active; Potency, µM (top dose mostly 46.1 µM), for inactives: top-dose activity, positive = re-replication, most hits filed as activators; note: % of control where 0% means no effect; nearly all actives have a fitted effect of over 50% in size
KB-V1 MDR tox: kills drug-selected multidrug resistant KB-V1 cells | KB-V1 MDR cells viability, CellTiter-Glo, 72 h | Potency, µM (highest dose often 46.1 µM), actives largely listed as cytotoxic | 3.4% of 400,000 active | AID 1347076; note: % is set by controls: 0 for no effect and ±100 for the full control effect; nearly all actives have a fitted effect of over 60% in size
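Cells of the MDR subline KB-V1 are plated, dosed with compound at multiple concentrations, and incubated 72 h at 37 degrees C; CellTiter-Glo is then added and luminescence read after 10 min.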
KB-3-1 cytotox: KB-3-1 parental cell cytotoxicity; KB-3-1 viability, CellTiter-Glo ATP luminescence, 72 h; Potency, µM (top dose mostly 46.1 µM), usual class: cytotoxic; 1.4% of 400,000 active; note: % is set by controls: 0 for no effect and ±100 for the full control effect; nearly all actives have a fitted effect of over 60% in size
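Here the drug-naive KB-3-1 line serves as comparator for MDR sub-line selectivity; cells received compound titrations, 72 h at 37 °C, then CellTiter-Glo readout.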
ELG1 repair inh: inhibitors of ELG1-dependent DNA repair in HEK293T cells | HEK293T ELG1-luciferase reporter, luminescence, 16 h; DNA damage induced by 5-fluorouridine | Potency, µM (doses to about 46.1 µM), inactives show top-dose activity change, negative = inhibition, actives largely listed as inhibitors | 2.3% of 330,000 active; note: % is set by controls: 0 for no effect and ±100 for the full control effect; nearly all actives have a fitted effect of over 55% in size
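Overnight (16 hr) co-exposure of 2,000 cells/well to 5-fluorouridine and compound at 37 °C preceded detection. Luciferase was quantified via ONE-Glo luminescence; loss of signal denotes inhibition.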
* hit, by the source's call; i = inactive; ? = inconclusive; · = not tested or not shown; ! = not active in a repeat; [ ] = another dose, or the depositor's remark. Hits are enriched below; roughly 8.1% of the tested compounds scored in any of these assays. Calls come from the whole dose curve; as a rule, active = well fitted curve in the direction sought with a large enough effect; inconclusive = small, poorly fitted or top-dose-only effect, or another doubt; inactive = no such curve, though single readings can be large; an effect the other way counts as inactive or inconclusive. Potency is the fitted concentration of half-maximal effect.

SMILES	SW480 rereplic	MCF10A rerep	KB-V1 MDR tox	KB-3-1 cytotox	ELG1 repair inh
O=C(N/N=C/c1coc2ccc(Cl)cc2c1=O)c1cc(O)cc(O)c1	-1%	7%	i	i	?
Cc1ccc(S(=O)(=O)C(C#N)c2nc3ccccc3nc2N2CCCCC2)cc1 (stereo unspecified)	·	·	·	·	-4%
CCc1ccc(C2CC(=O)Nc3c2c(C)nn3-c2nc(C)cc(C)n2)cc1 (stereo unspecified)	·	·	i	i	·
COc1ccccc1N1CCN(C(c2cccs2)C(C)NC(=O)c2cccs2)CC1 (stereo unspecified)	1%	2%	4.1µM*	i	?
Cc1ccc(C)c(S(=O)(=O)N2CCCCC2CCNC(=O)C(=O)NCc2ccco2)c1 (stereo unspecified)	?	?	9.2µM*	?	?
COc1ccc(-n2nnnc2-c2cnc3cc4c(cc3c2C)OCO4)cc1	9%	3%	9.2µM*	i	-16%
CN1C(=O)/C(=C/c2ccccc2Cl)Sc2ccc(C(=O)N3CCCC3)cc21	-8%	18µM*	i	i	?
COc1ccc(N(C)S(=O)(=O)c2cccc(C(=O)Nc3cccc(C(=O)NC4CC4)c3)c2)cc1	-2%	?	i	?	21µM*
N=C1C(c2ccccc2)=C(O)CN1c1cccc(S(=O)(=O)N2CCOCC2)c1	-6%	4%	i	i	?
Cc1cc(NC2CCCCC2)n2c(n1)nc1ccccc12	-3%	1%	i	i	2%
O=C(CCc1nnc2ccc(NCc3ccco3)nn12)N1CCCCC1	-3%	-2%	i	i	14%
CC(C)c1ccccc1NC(=O)c1ccco1	-6%	2%	i	i	5%
CC(=O)Nc1ccccc1S(=O)(=O)CC1CC1(Cl)Cl (stereo unspecified)	?	1%	i	i	-16%
O=[N+]([O-])c1ccc(N2CCCC2)cc1NC1CC1	9%	?	21µM*	i	-6%
CC(C)N(Cc1nc(-c2ccccc2)no1)C(=O)CN1C(=O)c2ccccc2C1=O	0%	2%	10µM*	i	-19%
CC(C)(C)c1ccc(-c2cc(-c3ccccc3O)[nH]n2)cc1	?	9.2µM*	?	?	?
Cn1cc(C2CC(c3ccccc3)=NN2C(=O)c2ccccc2)c2ccccc21 (stereo unspecified)	?	5.8µM*	21µM*	?	?
Cc1ccc(C2OC3=C(C(=O)CC(C)(C)C3)C(N)=C2C#N)o1 (stereo unspecified)	0%	8%	i	i	-13%
COc1ccc(N2CCN(c3ncnc4scc(-c5ccc(C)cc5)c34)CC2)cc1	?	23µM*	?	?	?
Cn1c2ccccc2c2ccc3c(c21)C(=O)C=CC3=O	1%	6.5µM*	?	?	·
Cc1ccc(NC(=S)N(C)Cc2cn(C)c3ccccc23)cc1	-2%	?	21µM*	i	2%
CC(=O)c1cccc(-c2csc3ncnc(Sc4nnnn4C)c23)c1	·	·	i	i	·
O=C(Nc1ccccn1)c1ccco1	1%	1%	i	i	?
NNc1ccc(S(=O)(=O)N2CCCCC2)cn1	?	2%	i	i	-10%
c1cc(-c2sc(-c3ccncc3)c(-c3ccncc3)c2-c2ccncc2)ccn1	14%	-6%	i	i	18µM*
COc1ccc(C(=O)N[C@H](C(=O)NCCCn2nc(C)cc2C)C(C)C)cc1	1%	1%	15µM*	i	0%
CC(Nc1cc(N2CCN(C(=O)C(C)(C)C)CC2)ccc1[N+](=O)[O-])c1ccccc1 (stereo unspecified)	15%	18%	10µM*	?	?
FC(F)Sc1ccc(N=C2NN=C(c3ccc4c(c3)OCCO4)CS2)cc1	12µM*	?	?	?	?
